SRC3 TRFRET art: TR-FRET artefact, counter-screen to PPARgamma/SRC-3 agonist assay. PPARgamma/SRC-3 format; hits give high values. 99,000 compounds, 0.39% hits. TR-FRET ratio at 8 µM. AID 1048
PPARg SRC2 recr: agonists of SRC-2 recruitment by human PPARgamma. P37231. PPARgamma LBD-SRC-2 recruitment, biochemical. activation, % at 8 µM. 200,000 compounds, 0.34% hits. AID 1032; in the data active means activation above about 22%;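 further: 0% = vehicle and 100% = reference agonist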
Target sequence (P37231 whole entry, looked up, the tested form may be a part): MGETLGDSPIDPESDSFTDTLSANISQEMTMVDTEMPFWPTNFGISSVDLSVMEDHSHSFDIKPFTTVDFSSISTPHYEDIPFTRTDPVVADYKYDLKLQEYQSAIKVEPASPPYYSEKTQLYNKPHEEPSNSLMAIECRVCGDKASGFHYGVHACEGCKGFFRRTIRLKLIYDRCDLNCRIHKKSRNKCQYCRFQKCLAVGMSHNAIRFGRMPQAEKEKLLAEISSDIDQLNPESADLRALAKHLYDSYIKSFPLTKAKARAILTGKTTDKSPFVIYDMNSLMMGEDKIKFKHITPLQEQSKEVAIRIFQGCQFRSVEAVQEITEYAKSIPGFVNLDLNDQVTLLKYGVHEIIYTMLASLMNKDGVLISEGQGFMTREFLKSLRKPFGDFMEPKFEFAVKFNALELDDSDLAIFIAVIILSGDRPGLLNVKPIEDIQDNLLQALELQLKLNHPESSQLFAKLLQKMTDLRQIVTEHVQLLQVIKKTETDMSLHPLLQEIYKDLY
SRC2 TRFRET art: counter-screen for PPARgamma SRC-2 recruitment agonists: TR-FRET artefact; AID 1049; hits give high values; 200,000 compounds, 0.4% hits; TR-FRET ratio at 8 µM
PPARg SRC1 recr: PPARgamma-driven SRC-1 recruitment agonism. P37231. PPARgamma-SRC-1 coactivator recruitment biochemical assay. activation, % at 8 µM. 200,000 compounds, 0.41% hits. AID 631; in the data active means activation above about 19%;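 further: 0% = DMSO and 100% = reference agonist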
PPARg SRC-3 ag: PPARgamma-driven SRC-3 recruitment agonism | P37231 | biochemical PPARgamma/SRC-3 coactivator recruitment assay | activation, % at 8 µM | 200,000 compounds, 0.26% hits | AID 731; in the data active means activation above about 23%;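 further: 0% = DMSO and 100% = reference agonist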
SRC1 TRFRET art: counter-screen for PPARgamma SRC-1 recruitment agonists: TR-FRET artefact. TR-FRET detection artefact counter-screen, emission ratio; hits give high values. TR-FRET ratio at 8 µM. 99,000 compounds, 0.34% hits; in the data active means TR-FRET ratio above about 2300
PPARg SRC2 conf: confirmation of agonists of SRC-2 recruitment by human PPARgamma. AID 1297. biochemical SRC-2 recruitment by PPARgamma. activation, % at 8 µM. 790 compounds, 52% hits. shares compounds with PPARg SRC-3 ag; in the data active means activation above about 22%;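 further: 0% = vehicle alone and 100% = reference agonist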
PPARg SRC1 ag: human PPARgamma SRC-1 recruitment agonism, confirmation; shares compounds with PPARg SRC-3 ag; PPARgamma–SRC-1 coactivator recruitment biochemical assay; activation, % at 8 µM; 790 compounds, 43% hits; AID 1300; in the data active means activation above about 20%;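 further: 0% = vehicle wells and 100% = reference agonist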
PPARg SRC3 ag: human PPARgamma SRC-3 recruitment agonism, confirmation. shares compounds with PPARg SRC-3 ag. biochemical PPARgamma-SRC-3 coactivator recruitment, agonist mode. activation, % at 8 µM. 790 compounds, 29% hits. AID 1301; in the data active means activation above about 24%;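 further: 0% = vehicle wells and 100% = reference agonist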
An asterisk follows results filed as active; / = not tested or not shown. This is a sample that favours compounds with a hit; in the whole collection about 0.9% have one here. Unless noted, no stated cut-off is given here; in the data, active means TR-FRET ratio above about 2000; inactive means the rest.

SMILES | SRC3 TRFRET art | PPARg SRC2 recr | SRC2 TRFRET art | PPARg SRC1 recr | PPARg SRC-3 ag | SRC1 TRFRET art | others
COc1ccc(CCNC(=O)C(=O)NCc2ccc(Cl)cc2)cc1OC | 1550 | -4 | 1503 | 3 | 4 | 1708
CCOC(=O)CNC(=O)CSc1nnc(NC(=O)c2ccccc2Cl)s1 | 1616 | -1 | 1469 | 2 | -2 | 1968
O=C(N1CCCC1)C(F)(F)Oc1ccc(F)cc1 | 1575 | 5 | 1512 | -2 | 0 | 1825
Nc1ccc2c(c1)C(=O)C(=O)c1ccccc1-2 | / | 32* | 1964 | 22* | 29* | / | PPARg SRC2 conf=20;PPARg SRC1 ag=23*;PPARg SRC3 ag=12
O=S(=O)(NNc1ccc(Cl)nn1)c1ccc(F)cc1 | 1714 | -6 | 1509 | 1 | -2 | 1723
COc1cc(/C=C/C(=O)Nc2nc3ccc(S(=O)(=O)NC(C)C)cc3s2)cc(OC)c1OC | 1648 | 23* | 1783 | 14 | 1 | 1944 | PPARg SRC2 conf=2;PPARg SRC1 ag=-1;PPARg SRC3 ag=-1
COc1ccc2cc(Br)ccc2c1CC(=O)NC(C)(C)C | 2048 | 14 | 2017* | 10 | 17 | 2214
O=C(Cc1sc(-c2ccccc2Cl)nc1-c1ccccc1)Nc1ccc(F)cc1 | / | 15 | 2292* | 29* | 13 | / | PPARg SRC2 conf=18;PPARg SRC1 ag=7;PPARg SRC3 ag=7
COc1ccc(-c2ccc(SCC(=O)c3cccs3)nn2)cc1 | 2137* | 14 | 1638 | -6 | 4 | 2310
O=c1cc(-c2ccc3c(c2)OCO3)oc2ccccc12 | 1634 | 27* | 2211* | 33* | 1 | 2778* | PPARg SRC2 conf=7;PPARg SRC1 ag=6;PPARg SRC3 ag=4
CC[n+]1c(/C=C/c2ccc(N(C)C)cc2)ccc2ccccc21 | 2785* | 64* | 2167* | 61* | 47* | 3540* | PPARg SRC2 conf=53*;PPARg SRC1 ag=39*;PPARg SRC3 ag=30*
Cc1nn(-c2ccccn2)c2c1-c1nc(N)ncc1CC2 | / | 0 | 1459 | 1 | 10 | /
CCn1cc(/C=N\NC(=O)c2csc3ccccc23)c(C)n1 | / | 5 | 1413 | 0 | 0 | /
CC(C)Sc1ncnc2c1oc1ccccc12 | / | 33* | 1948 | 36* | 38* | / | PPARg SRC2 conf=45*;PPARg SRC1 ag=33*;PPARg SRC3 ag=30*
Cc1ccc(C)c(N2CCN(C(=O)c3ccc(Cn4c(=S)[nH]c5ccc(N6CCOCC6)cc5c4=O)cc3)CC2)c1 | 3971* | 17 | 3479* | 26* | 28* | 4039* | PPARg SRC2 conf=7;PPARg SRC1 ag=3;PPARg SRC3 ag=6
Cn1c(=O)cc(SCC(=O)Nc2cccnc2)c2ccccc21 | / | 62* | 3288* | 66* | 93* | / | PPARg SRC2 conf=28*;PPARg SRC1 ag=17;PPARg SRC3 ag=18
O=C(CSc1ccc(-c2ccccc2)nn1)c1cccs1 | 1646 | 7 | 1579 | -3 | 1 | 1739
CCSC1=NSC2=NC(=O)/C(=C\c3coc4ccccc4c3=O)C(=N)N12 | 1460 | 13 | 1696 | 8 | 23* | 1609 | PPARg SRC2 conf=9;PPARg SRC1 ag=8;PPARg SRC3 ag=20
O=C(N/N=C/c1cccs1)c1ccc(NC(=O)c2ccccc2Cl)cc1 | 1574 | -2 | 1642 | -7 | -2 | 1581
COC(=O)c1sc(N2C(=O)C(O)=C(C(=O)c3ccc(C)o3)C2c2ccc(F)cc2)nc1C (stereo not given) | / | 26* | 2303* | 30* | 20 | / | PPARg SRC2 conf=30*;PPARg SRC1 ag=23*;PPARg SRC3 ag=19
Cc1ccccc1C1C2=C(Nc3[nH]n(-c4ccccc4)c(=O)c31)c1ccccc1C2=O (stereo not given) | 1593 | 5 | 1853 | 23* | 35* | 1991 | PPARg SRC2 conf=23*;PPARg SRC1 ag=30*;PPARg SRC3 ag=35*
O=C(O)CCc1ccc(-c2ccc(Br)cc2)o1 | / | 42* | 2456* | 28* | 62* | / | PPARg SRC2 conf=26*;PPARg SRC1 ag=16;PPARg SRC3 ag=20
Nn1c(-c2ccco2)n[nH]c1=S | / | 3 | 1580 | 1 | 0 | /
O=C(CCn1cnc2ccccc2c1=O)Nc1nc(-c2ccc(Br)cc2)cs1 | 1376 | -9 | 1374 | -8 | -1 | 1532
O=C(O)Cc1ccc(C(=O)c2ccc(Cl)cc2Cl)s1 | 1693 | 7 | 1896 | 0 | 0 | 2208
SMILES | SRC3 TRFRET art | PPARg SRC2 recr | SRC2 TRFRET art | PPARg SRC1 recr | PPARg SRC-3 ag | SRC1 TRFRET art | others
Cc1ccnc(NC(=O)CSc2cc(=O)n(C)c3ccccc23)c1 | / | 75* | 3578* | 74* | 96* | / | PPARg SRC2 conf=42*;PPARg SRC1 ag=23*;PPARg SRC3 ag=28*
CCc1nc2sc3c(O)cc(=O)[nH]c3c2cc1C | 1570 | -4 | 1666 | 10 | 2 | 1684
COC(=O)c1ccc(CN2CCN(C(C)C)C(CCO)C2)cc1 (stereo not given) | 1596 | 5 | 1666 | 8 | 3 | 1912
COc1ccc([N+](=O)[O-])cc1N/C(=N/S(=O)(=O)c1ccccc1)c1ccccc1 | 1666 | 5 | 1667 | -1 | 4 | 1845
COc1ccc(N/C=C/C(=C(C#N)C#N)N(C)C)cc1 | 1651 | -2 | 1563 | -6 | -2 | 1693
CCc1ccc(C(=O)NC(CCSC)C(=O)OC)cc1 (stereo not given) | 1514 | 11 | 1706 | 15 | -1 | 1801
O=c1c2oc3ccccc3c2[nH]c(=S)n1-c1ccc(F)cc1 | 2296* | 26* | 2177* | 16 | 13 | 2641* | PPARg SRC2 conf=13;PPARg SRC1 ag=5;PPARg SRC3 ag=9
CCC(OC(=O)c1cc2sccc2n1C)C(=O)NCC1CCCO1 (stereo not given) | / | 11 | 1531 | 22* | 11 | / | PPARg SRC2 conf=12;PPARg SRC1 ag=17;PPARg SRC3 ag=17
Cn1c(=O)cc(SCC(=O)N2CCCC2)c2ccccc21 | 2626* | 35* | 2431* | 30* | 20 | 2601* | PPARg SRC2 conf=37*;PPARg SRC1 ag=24*;PPARg SRC3 ag=26*
Cc1ccc(C(c2nnnn2CC2CCCO2)N2CCN(Cc3ccccc3)CC2)cc1 (stereo not given) | 1352 | -6 | 1443 | -3 | -2 | 1621
CC1(C)Cc2ccccc2-c2nnc(SCC(=O)N3CCc4ccccc43)n21 | / | 17 | 1651 | 24* | 25 | / | PPARg SRC2 conf=13;PPARg SRC1 ag=13;PPARg SRC3 ag=11
Cc1nc2ccc3nc(NC(=O)c4ccco4)sc3c2s1 | / | 11 | 1749 | 23* | 19 | / | PPARg SRC2 conf=8;PPARg SRC1 ag=6;PPARg SRC3 ag=5
CCN(CC)c1ccc(C=Nc2ccc(C)cc2)c(O)c1 | / | 11 | 1701 | 4 | 5 | /
Cc1cc(NS(=O)(=O)c2ccc(Br)s2)no1 | / | 1 | 1545 | 8 | -4 | /
CCc1ccc(C(=O)CSc2nc(C)cc(=O)[nH]2)cc1 | 1546 | 13 | 1580 | 2 | 7 | 1968
